# High-throughput results: PubChem BioAssay, Broad Institute
# aSyn UTR act = Activators via SNCA 5'UTR binding, MLPCN. alpha-synuclein 5'UTR reporter, activators screen. activity score, % (tested at 7.5 µM), hits read low. hit rate 7.1% among 300,000. AID 1814, 2009; in the data active = activity score below about -60%
# * marks the source's active call; other numbers are inactive results. These entries were drawn from the full list.
SMILES,aSyn UTR act
O=C(CSc1ccccn1)Nc1ccc2c(c1)CCC2,-76.6*
c1ccc(-c2nnc(CN3CCCCC3)o2)cc1,-73.7*
CC(=O)c1cc2c(cc1NC(=O)c1ccc(C)cc1)OCO2,-100.6*
Nc1cc(C(F)(F)F)ccc1OCC1CCCO1 (stereo not given),-90.9*
Cc1cc(O)ccc1N/C=C(\C#N)c1nc2ccccc2o1,-141.1*
Cc1cccc2sc(NNC(=O)c3ccc(S(=O)(=O)N4CCc5ccccc5C4)cc3)nc12,66.9
Cc1ccc(/C=N/NC(=O)NC23CC4CC(CC(C4)C2)C3)o1,-83.4*
O=C(COC(=O)c1ccccc1NCc1ccco1)Nc1ccc2c(c1)OCO2,-66.5*
CCC(=O)c1ccc(-c2ccccc2)cc1,-89.3*
CCn1cc(C(=O)NCCCN(C)C)c(=O)c2cc(F)c(N3CCN(C)CC3)cc21,-64.7*
COc1ccc(NC(C)c2ccccc2)cc1 (stereo not given),-90.7*
CN=C1S/C(=C\c2ccc(SC)cc2)C(=O)N1C,-98.3*
c1ccc2oc(SCc3cn4ccsc4n3)nc2c1,-122.4*
CN(C)C(=O)N1CCN(c2nc(-c3ccccc3)cs2)CC1,-191.6*
CCc1nnc(NC(=O)c2sc3nc4c(cc3c2N)CCCCCC4)s1,-75.4*
CCN(CC)c1ccc2cc(C(N)=O)c(=O)oc2c1,-97.6*
COc1cc(CO)ccc1OCC(=O)Nc1ccc(Br)cc1,-85.6*
C=CCSc1n[nH]c(-c2ccc(OC)cc2)n1,-165.0*
CC1=CCC(COC(=O)Nc2ccccc2)CC1 (stereo not given),-138.9*
COc1ccccc1OCC(=O)Nc1cccc(-c2nnc(-c3ccco3)o2)c1,-87.5*
O=C(Nc1nc(-c2ccc(Cl)cc2)cs1)C1=COCCO1,-109.0*
COc1ccccc1OCc1ccc(C(=O)Nc2ccccc2F)cc1,-74.9*
S=C(NCCC1=CCCCC1)Nc1ccc(Cl)cc1,-109.6*
O=C(N/N=C/c1c(O)ccc2ccccc12)c1cccc(C(F)(F)F)c1,110.8
N#Cc1c(/N=C/c2cc3ccccc3s2)sc2c1CCC2,-150.1*
SMILES,aSyn UTR act
NS(=O)(=O)c1ccc(N/C=C\C(=O)c2ccc(F)cc2)cc1,-118.4*
O=C(/C=C/c1ccccc1)CC(=O)c1ccccc1O,-201.1*
CC1Cc2cc(/C(O)=C3/C(=O)C(=O)N(CC4CCCO4)C3c3ccco3)ccc2O1 (stereo not given),-61.6*
O=S(=O)(c1ccc(Cl)c(Cl)c1)c1snnc1-c1ccccc1,118.1
O=C(O)c1ccccc1-c1ccccc1C(=O)Nc1ccc(-c2nc3cc(Cl)ccc3o2)cc1,-77.3*
O=C(Nc1nccs1)c1ccc(N2C(=O)[C@@H]3[C@H](C2=O)[C@H]2C=C[C@@H]3C2)cc1,-147.3*
Cc1ccccc1NC(=O)c1cnn(-c2ccccc2)c1C,-164.3*
C=CCNc1nc(N)c([N+](=O)[O-])c(N2CCCCCC2)n1,69.3
NC(=O)C1CCN(C(=S)c2ccc(-c3ccc(Br)cc3)o2)CC1,-126.5*
Cc1cccc(C(=O)Nc2ccc(C(=O)/C=C/c3ccncc3)cc2)c1,-159.8*
COc1ccc(-c2noc(CN(C)Cc3ccccc3)n2)c(OC)c1OC,-68.1*
O=C(O)c1cccc(NC(=S)N/N=C/c2ccccc2OCc2ccc(Br)cc2)c1,-83.7*
Cc1c(OCC(=O)NCc2cccnc2)ccc2c3c(c(=O)oc12)CCC3,-71.4*
CCCCOc1ccc(-c2nnc(-c3ccncc3)o2)cc1,-124.1*
COc1ccc(Br)cc1CN(C)C(C)C(=O)Nc1cc([N+](=O)[O-])ccc1OC (stereo not given),51.4
O=[N+]([O-])c1ccc(N/N=C/c2cn(-c3ccccc3)nc2-c2ccccc2)cc1,-71.0*
COc1cc(NC(=O)Cn2ncc(Cl)c(Cl)c2=O)c(C)cc1[N+](=O)[O-],121.4
Cc1cc(C)c2nc3sc(C(=O)N4CCOCC4)c(N)c3cc2c1,87.8
O=C(Nc1nc2ccccc2[nH]1)c1ccccc1O,-73.8*
CC(C)(C)C1CCc2nc(NC(=O)Cc3cn4ccsc4n3)sc2C1 (stereo not given),-65.6*
O=C(c1ccccc1)c1cc(-c2ccccc2)on1,-107.9*
CN1CCCC1CCNc1ccc2sc3ccccc3c(=O)c2c1 (stereo not given),-114.0*
CC(C)c1nnc(NC(=O)c2ccc3ccccc3c2)s1,-64.4*
O=C(Nc1ccccc1)Nc1nnc(-c2cccs2)s1,-181.7*
C/C(=N\NC(=O)C(N)=O)c1ccc(NC(=O)c2cccs2)cc1,-140.2*
SMILES,aSyn UTR act
O=C(/C=C/c1ccc(OCc2ccccc2)c(OCc2ccccc2)c1)c1cccnc1,-61.6*
O=C(/C=C/c1ccccc1F)c1ccoc1,-68.4*
O=C(NCCOc1ccccc1)c1cncc(Br)c1,-91.6*
Cc1ccc(-c2nc(-c3ccccn3)no2)cc1Cl,103.8
Cc1ccc(NC(=O)CCc2c(C)nn(-c3ccc(N4CCCCC4)nn3)c2C)cc1F,-85.1*
COc1ccc(CCNC(=O)c2coc(=O)c(Br)c2)cc1,-62.9*
CC(=O)c1cccc(NC(=O)Nc2ccccc2)c1,-95.8*
O=C(/C=C/c1ccc([N+](=O)[O-])cc1)/C=C/c1ccco1,-215.2*
COc1cc(-c2noc(C)c2/C=C/c2cccc([N+](=O)[O-])c2)cc(OC)c1OC,69.2
O=C(O)c1ccc(N/N=C/c2ccc(C(F)(F)F)cc2)cc1,60.8
